From the supplement of paper PMC10849652
The full data set covers some 8,800 targets. This sample favours those with a hit. About 0.5% of all pairs of compound and target were hits.

How the values were obtained:
Test in all cases: log2 fold change, soluble protein after heating vs DMSO (PISA); higher = thermal stabilisation; K562 lysate, 10 uM; active = over 0.2 and 3.5 SD of the protein, either way, in both replicates (recomputed)
[1] = compound: C1=CC=C(C=C1)[C@H](COC2=CC3=C(C=C2)NC(=O)N3)NC(=O)C4=CC=CN(C4=O)CC5=CC(=C(C=C5)F)F
Method in brief: (§1)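 Pellets of K562 cells were dounce-homogenised in PBS pH 7.4 with 1 mM MgCl2, and the crude extract was held at 1 mg/mL protein for a 30 min treatment with 10 μM compound. Aliquots were heated for 3 min over 48°C-58°C and pooled before NP-40 was added to 0.5% at 4°C. The supernatant from 21,000xg for 90 min was quantified by TMTpro 16plex LC-MS/MS with channel sums equalised. Values are reported from duplicates as log-two fold change in thermal stability relative to solvent controls.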

[2] = compound: CC1=C(SC2=C1C(=N[C@H](C3=NN=C(N32)C)CC(=O)N)C4=CC=C(C=C4)Cl)C
Method in brief: as §1

[3] = compound: CC1=C2C(=CC=C1)N=C(N(C2=O)C3=CC=CC=C3C)CN4C=NC5=C(N=CN=C54)N
Method in brief: as §1

[4] = compound: Cc1sc2c(c1C)C(c1ccc(Cl)cc1)=N[C@@H](CC(=O)OC(C)(C)C)c1nnc(C)n1-2
Method in brief: as §1

[5] = compound: c1ccc([C@@H]2C[C@H]2NC2CCNCC2)cc1
Method in brief: as §1

Measured: log2 fold change

CPT1A (UniProt P50416)
inactive: [1] 0.042 | [2] 0.03 | [3] -0.004 | [4] 0.07 | [5] 0.011

CUL1 (UniProt Q13616)
inactive: [1] 0.017 | [2] -0.027 | [3] -0.007 | [4] 0.016 | [5] -0.001

CHEK2 (UniProt O96017)
inactive: [1] -0.02 | [2] -0.041 | [3] -0.016 | [4] 0.006 | [5] 0.014

CHURC1 isoform 2 (UniProt Q8WUH1)
inactive: [1] 0.045 | [2] -0.05 | [3] -0.046 | [4] -0.014 | [5] -0.063

CYP51A1 (UniProt Q16850)
UniProt Q16850, sequence (Q16850 whole entry, looked up): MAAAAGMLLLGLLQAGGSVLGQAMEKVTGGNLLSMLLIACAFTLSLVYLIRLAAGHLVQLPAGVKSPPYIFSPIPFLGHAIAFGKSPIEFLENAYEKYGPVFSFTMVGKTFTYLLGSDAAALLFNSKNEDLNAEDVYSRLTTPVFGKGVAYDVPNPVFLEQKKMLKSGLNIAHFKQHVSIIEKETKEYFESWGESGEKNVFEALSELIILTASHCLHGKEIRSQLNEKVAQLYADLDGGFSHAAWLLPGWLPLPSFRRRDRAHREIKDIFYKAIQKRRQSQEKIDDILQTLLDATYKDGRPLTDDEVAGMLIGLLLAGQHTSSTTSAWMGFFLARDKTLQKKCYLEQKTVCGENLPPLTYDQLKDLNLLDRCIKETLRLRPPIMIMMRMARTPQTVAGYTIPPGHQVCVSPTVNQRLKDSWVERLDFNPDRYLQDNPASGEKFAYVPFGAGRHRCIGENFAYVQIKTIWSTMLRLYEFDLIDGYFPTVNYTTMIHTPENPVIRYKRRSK
inactive: [1] 0.028 | [2] -0.105 | [3] -0.058 | [4] -0.028 | [5] -0.007

CSTF2 (UniProt P33240)
inactive: [1] -0.027 | [2] 0.021 | [3] 0.055 | [4] -0.032 | [5] 0.01

DAPK1 isoform 3 (UniProt P53355)
inactive: [3] 0.035 | [4] 0.013 | [5] 0.039

DNA2 (UniProt P51530)
inactive: [3] 0.047 | [4] 0.072 | [5] 0.026

DDAH1 (UniProt O94760)
inactive: [3] 0.005 | [4] 0.15 | [5] -0.072

CSNK1A1 isoform 3 (UniProt P48729)
inactive: [4] 0.021

CHMP4A (UniProt H0YIN6)
inactive: [1] 0.032 | [2] 0.166 | [4] -0.222 | [5] -0.12

DHX32 (UniProt Q7L7V1)
inactive: [3] -0.086 | [5] -0.009

COX7B (UniProt P24311)
inactive: [3] -0.031 | [4] -0.027 | [5] -0.075

DLGAP5 isoform 3 (UniProt Q15398)
inactive: [1] -0.167 | [2] 0.031 | [4] -0.036 | [5] 0.021

CNTN4 (UniProt Q8IWV2)
inactive: [1] 0.046 | [2] 0.073 | [3] 0.105 | [5] -0.319

CLIP1 isoform 2 (UniProt P30622)
inactive: [1] 0.11 | [2] -0.03 | [4] 0.009 | [5] -0.002

CLIP1, A0A3B3ITA2
inactive: [3] 0.035 | [5] -0.123

CSRP2 (UniProt Q16527)
UniProt Q16527, sequence (Q16527 whole entry, looked up): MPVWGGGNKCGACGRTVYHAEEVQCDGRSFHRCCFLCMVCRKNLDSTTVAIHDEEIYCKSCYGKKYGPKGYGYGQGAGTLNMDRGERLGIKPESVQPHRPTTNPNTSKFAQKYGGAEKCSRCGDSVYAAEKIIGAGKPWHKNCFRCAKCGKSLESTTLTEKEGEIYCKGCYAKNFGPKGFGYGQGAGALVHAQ
inactive: [1] -0.031 | [2] -0.018 | [5] 0.003

CYP2S1 isoform 2 (UniProt Q96SQ9)
inactive: [3] 0.033 | [4] -0.123

DCTN1 isoform 4 (UniProt Q14203)
UniProt Q14203, sequence (Q14203 whole entry, looked up): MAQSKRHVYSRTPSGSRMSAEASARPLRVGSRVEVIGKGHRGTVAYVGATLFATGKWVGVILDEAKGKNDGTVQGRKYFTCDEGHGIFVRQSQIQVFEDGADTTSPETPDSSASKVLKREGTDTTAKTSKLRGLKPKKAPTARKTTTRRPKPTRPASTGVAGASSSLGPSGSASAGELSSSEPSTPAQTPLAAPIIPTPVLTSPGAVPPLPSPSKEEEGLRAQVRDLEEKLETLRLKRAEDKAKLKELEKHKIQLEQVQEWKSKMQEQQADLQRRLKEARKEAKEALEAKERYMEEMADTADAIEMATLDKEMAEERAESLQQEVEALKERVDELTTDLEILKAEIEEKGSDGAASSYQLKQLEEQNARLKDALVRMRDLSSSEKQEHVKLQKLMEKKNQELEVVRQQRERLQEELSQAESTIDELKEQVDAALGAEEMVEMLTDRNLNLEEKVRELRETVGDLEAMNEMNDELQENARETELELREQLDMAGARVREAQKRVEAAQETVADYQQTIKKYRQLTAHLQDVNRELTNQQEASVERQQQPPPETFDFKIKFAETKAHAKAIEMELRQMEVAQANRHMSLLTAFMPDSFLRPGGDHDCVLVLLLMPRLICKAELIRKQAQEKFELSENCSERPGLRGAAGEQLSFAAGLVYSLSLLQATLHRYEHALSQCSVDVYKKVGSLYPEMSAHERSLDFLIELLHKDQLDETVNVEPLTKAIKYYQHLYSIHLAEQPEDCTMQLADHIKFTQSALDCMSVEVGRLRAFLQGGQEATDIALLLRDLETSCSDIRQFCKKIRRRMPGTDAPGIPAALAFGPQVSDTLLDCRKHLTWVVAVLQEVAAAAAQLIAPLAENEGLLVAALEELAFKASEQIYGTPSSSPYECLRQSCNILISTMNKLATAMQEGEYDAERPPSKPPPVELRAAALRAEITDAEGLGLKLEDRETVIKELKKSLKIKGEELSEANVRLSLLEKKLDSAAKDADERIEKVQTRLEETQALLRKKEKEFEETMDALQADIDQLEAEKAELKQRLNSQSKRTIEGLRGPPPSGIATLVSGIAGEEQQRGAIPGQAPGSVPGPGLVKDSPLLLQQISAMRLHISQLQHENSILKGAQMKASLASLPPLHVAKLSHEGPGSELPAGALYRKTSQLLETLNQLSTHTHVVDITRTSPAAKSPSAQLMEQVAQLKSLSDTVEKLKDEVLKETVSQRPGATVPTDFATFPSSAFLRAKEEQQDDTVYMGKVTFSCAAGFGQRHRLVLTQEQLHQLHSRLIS
inactive: [3] 0.013 | [4] -0.13 | [5] -0.452

CPLX1 (UniProt O14810)
inactive: [3] -0.08 | [4] -0.239

DONSON (UniProt Q9NYP3)
inactive: [1] -0.043 | [2] 0.068 | [4] 0.013 | [5] -0.243

CORO7 (UniProt P57737)
inactive: [3] 0.18 | [4] 0.165 | [5] 0.164

CLASP2 (UniProt O75122)
inactive: [1] 0.16 | [2] -0.248 | [3] -0.105 | [5] 0.002

CRLS1 (UniProt Q9UJA2)
inactive: [1] -0.349 | [2] 0.044 | [5] 0.065

COL6A3 (UniProt P12111)
UniProt P12111, sequence (P12111 whole entry, looked up): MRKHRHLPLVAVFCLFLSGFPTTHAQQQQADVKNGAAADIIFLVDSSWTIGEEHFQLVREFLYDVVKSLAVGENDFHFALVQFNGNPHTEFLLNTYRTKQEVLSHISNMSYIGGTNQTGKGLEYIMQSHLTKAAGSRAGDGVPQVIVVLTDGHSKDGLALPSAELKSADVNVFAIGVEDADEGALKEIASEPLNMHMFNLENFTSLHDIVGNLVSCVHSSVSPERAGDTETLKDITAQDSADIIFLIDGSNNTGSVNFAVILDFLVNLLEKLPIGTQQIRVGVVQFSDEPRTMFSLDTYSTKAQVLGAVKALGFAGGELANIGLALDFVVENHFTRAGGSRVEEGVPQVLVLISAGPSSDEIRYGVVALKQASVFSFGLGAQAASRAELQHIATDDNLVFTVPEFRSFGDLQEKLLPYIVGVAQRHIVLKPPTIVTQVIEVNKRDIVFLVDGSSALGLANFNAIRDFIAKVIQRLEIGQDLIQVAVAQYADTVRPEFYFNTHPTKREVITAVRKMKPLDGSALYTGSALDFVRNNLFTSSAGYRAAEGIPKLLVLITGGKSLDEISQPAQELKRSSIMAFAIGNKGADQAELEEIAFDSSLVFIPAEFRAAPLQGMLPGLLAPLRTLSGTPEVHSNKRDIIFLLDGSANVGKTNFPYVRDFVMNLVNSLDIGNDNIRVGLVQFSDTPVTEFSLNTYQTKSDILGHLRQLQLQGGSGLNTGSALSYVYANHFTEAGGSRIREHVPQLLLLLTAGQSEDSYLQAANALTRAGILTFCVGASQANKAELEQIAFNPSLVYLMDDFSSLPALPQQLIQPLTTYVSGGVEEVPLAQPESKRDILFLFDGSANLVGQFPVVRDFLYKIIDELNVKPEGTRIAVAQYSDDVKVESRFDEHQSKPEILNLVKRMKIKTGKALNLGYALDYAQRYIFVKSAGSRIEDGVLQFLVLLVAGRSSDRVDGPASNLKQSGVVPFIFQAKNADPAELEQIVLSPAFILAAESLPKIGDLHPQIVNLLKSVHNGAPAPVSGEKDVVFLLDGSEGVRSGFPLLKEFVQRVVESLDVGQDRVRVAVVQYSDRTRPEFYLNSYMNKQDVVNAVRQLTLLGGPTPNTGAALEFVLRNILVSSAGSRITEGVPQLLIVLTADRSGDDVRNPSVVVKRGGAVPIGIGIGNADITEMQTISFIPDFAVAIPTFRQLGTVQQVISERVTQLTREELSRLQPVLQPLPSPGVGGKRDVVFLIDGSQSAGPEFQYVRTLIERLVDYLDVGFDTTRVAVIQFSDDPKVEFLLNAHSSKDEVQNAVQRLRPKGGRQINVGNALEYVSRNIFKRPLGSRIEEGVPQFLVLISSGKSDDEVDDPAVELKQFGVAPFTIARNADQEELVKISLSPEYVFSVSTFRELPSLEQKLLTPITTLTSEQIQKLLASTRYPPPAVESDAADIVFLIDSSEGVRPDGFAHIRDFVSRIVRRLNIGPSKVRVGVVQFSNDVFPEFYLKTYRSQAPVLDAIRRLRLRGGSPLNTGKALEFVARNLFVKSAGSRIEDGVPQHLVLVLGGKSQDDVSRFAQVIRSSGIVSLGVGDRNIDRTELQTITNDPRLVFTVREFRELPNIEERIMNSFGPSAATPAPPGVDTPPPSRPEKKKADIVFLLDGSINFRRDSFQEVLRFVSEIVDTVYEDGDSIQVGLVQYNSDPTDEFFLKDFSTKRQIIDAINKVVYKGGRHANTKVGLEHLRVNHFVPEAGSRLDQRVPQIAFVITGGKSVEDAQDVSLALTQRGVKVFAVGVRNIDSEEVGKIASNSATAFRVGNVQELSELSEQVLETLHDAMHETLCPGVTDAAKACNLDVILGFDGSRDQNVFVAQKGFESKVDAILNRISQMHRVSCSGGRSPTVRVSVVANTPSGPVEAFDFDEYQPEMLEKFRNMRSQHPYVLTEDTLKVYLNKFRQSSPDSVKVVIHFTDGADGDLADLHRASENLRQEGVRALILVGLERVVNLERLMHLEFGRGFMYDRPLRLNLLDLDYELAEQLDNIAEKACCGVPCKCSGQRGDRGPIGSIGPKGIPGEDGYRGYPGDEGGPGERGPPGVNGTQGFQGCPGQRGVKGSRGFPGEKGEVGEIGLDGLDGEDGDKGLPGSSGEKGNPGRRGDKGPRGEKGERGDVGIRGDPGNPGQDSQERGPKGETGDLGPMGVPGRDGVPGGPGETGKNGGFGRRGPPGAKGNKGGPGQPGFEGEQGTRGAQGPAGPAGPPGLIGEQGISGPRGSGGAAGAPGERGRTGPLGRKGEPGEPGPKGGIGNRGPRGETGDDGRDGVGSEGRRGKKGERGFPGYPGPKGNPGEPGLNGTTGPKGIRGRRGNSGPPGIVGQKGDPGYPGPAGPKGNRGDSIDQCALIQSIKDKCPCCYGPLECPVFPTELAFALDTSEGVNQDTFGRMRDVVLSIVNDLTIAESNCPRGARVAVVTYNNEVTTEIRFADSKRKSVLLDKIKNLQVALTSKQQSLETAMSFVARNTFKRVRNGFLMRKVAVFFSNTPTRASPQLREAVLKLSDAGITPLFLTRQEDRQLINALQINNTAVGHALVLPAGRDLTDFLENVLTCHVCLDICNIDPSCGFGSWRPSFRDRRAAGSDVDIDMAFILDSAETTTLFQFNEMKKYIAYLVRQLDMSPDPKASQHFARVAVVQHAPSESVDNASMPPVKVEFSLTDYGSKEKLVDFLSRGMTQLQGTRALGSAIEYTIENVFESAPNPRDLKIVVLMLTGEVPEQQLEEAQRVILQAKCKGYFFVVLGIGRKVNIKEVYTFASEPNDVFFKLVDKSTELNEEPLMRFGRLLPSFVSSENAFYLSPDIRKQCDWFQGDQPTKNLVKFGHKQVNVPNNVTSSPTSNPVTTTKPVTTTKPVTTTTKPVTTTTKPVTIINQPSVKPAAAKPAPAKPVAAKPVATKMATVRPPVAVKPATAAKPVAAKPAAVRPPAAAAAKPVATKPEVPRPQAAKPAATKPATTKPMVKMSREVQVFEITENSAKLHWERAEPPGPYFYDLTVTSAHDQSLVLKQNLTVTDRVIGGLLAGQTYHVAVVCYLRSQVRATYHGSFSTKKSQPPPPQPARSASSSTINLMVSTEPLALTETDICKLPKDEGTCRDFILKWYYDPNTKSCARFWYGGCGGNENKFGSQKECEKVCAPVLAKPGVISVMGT
inactive: [1] -0.008 | [2] -0.04 | [4] -0.079 | [5] 0.13

DHRS13 (UniProt Q6UX07)
inactive: [1] -0.13 | [2] 0.059 | [4] -0.099

CYP4V2 (UniProt Q6ZWL3)
inactive: [1] -0.119 | [2] 0.188 | [4] 0.035

CHFR (UniProt Q96EP1)
inactive: [3] 0.027 | [4] -0.056

CUX1 isoform 2 (UniProt Q13948)
inactive: [3] 0.03 | [4] 0.075 | [5] 0.193

DALRD3 (UniProt Q5D0E6)
inactive: [3] 0.193 | [5] 0.137

DNM2 isoform 4 (UniProt P50570)
inactive: [4] 0.025 | [5] -0.043
